Source: ChEMBL document CHEMBL3988442, “University of Dundee, Small-Polar-MMV Screening Library” (2021)
In all, about 48,000 compounds went through this assay and about 13,000 (27%) showed an effect of 50% or more. The list shows a part of the results.

test system: Wolbachia pipientis; assay: Anti-Wolbachia Cell-Based Screen; type: functional; parameters: scale not given: in the data most compounds retested in dose-response had high values; conditions: 5 µM

Q: For `Cn1c(SCC(O)COCc2ccccc2Cl)nnc1C1CC1` (stereo not drawn), which “Percent Effect” value is on record?
A: The value was -19.68%.

Q: With `CCC(C#N)NC(=O)c1sccc1OC` (stereo not drawn) as the compound, how does the “Percent Effect” value read?
A: The value was 86.18%.

Q: `CCOCc1nccc(-c2ccc(OCC)c(C(=O)O)c2)n1` was tested. Which “Percent Effect” value did it give?
A: Its value is -8.809%.

Q: How did the “Percent Effect” value turn out when `Cc1nc(-c2ccc(Cl)s2)sc1C(=O)NCCS(N)(=O)=O` was run?
A: The value was -0.7868%.

Q: Which “Percent Effect” value does the source give for `CC(C)OC[C@H]1CCC[C@]12CN(S(=O)(=O)c1cccs1)CCO2` here?
A: Its value is -17.54%.

Q: Which “Percent Effect” value does the source give for `CN(C)C(=O)Cc1ccc(NC(=O)c2cn(C)nn2)cc1` here?
A: The value was -4.709%.

Q: How did the “Percent Effect” value turn out when `Cc1n[nH]c(C)c1C1COCCN1C(=O)c1cc(Cl)c[nH]1` (stereo not drawn) was run?
A: Its value is -20.41%.

Q: How did the “Percent Effect” value turn out when `COc1cc(N2CC[C@@H]3O[C@H](C(=O)NCC4CC4)C[C@@H]32)ncn1` was run?
A: The value was 97.06%.

Q: `COc1ccc(-n2c(CCC(=O)O)nc3ccccc32)cc1CO` was tested. Which “Percent Effect” value did it give?
A: Its value is -17.89%.

Q: How did the “Percent Effect” value turn out when `O=C(c1cc[nH]n1)N(Cc1ccc(F)cc1)CC1CC1` was run?
A: The value was -5.824%.

Q: Which “Percent Effect” value does the source give for `O=C1C(NS(=O)(=O)c2cc(F)cc(F)c2)CCN1Cc1ccccc1` (stereo not drawn) here?
A: Its value is -1.299%.

Q: For `Cc1cccc2c1nc(CCO)n2-c1ccc(C(=O)N2CCOCC2)o1`, which “Percent Effect” value is on record?
A: The value was -4.594%.

Q: Which “Percent Effect” value does the source give for `Cc1nc(-c2cncnc2C2CCCNC2)no1.Cl.Cl` (stereo not drawn) here?
A: The value was 112.4%.

Q: How did the “Percent Effect” value turn out when `CCCN1CCC2(C1)c1ccccc1S(=O)(=O)N2C.O=C(O)C(F)(F)F` (stereo not drawn) was run?
A: Its value is -10.43%.

Q: Which “Percent Effect” value does the source give for `CN(Cc1ccoc1)C(=O)C1CC(=O)N(Cc2ccncc2)C1` (stereo not drawn) here?
A: Its value is 3.123%.

Q: Which “Percent Effect” value does the source give for `CCC(C(=O)NC1CCCCC1)n1cccc(OC)c1=O` (stereo not drawn) here?
A: Its value is -2.043%.

Q: How did the “Percent Effect” value turn out when `Cc1nc(CN(C)C(=O)c2cccc(CC3CCNCC3)c2)no1` was run?
A: Its value is -18.2%.

Q: With `O=C(CN1CC(n2cccn2)C1)NCC1(c2ccccc2)CCC1` as the compound, how does the “Percent Effect” value read?
A: The value was 14.59%.

Q: With `COc1cccc(CN(Cc2ccco2)Cc2[nH]cnc2C)c1.O=C(O)CC(O)(CC(=O)O)C(=O)O` as the compound, how does the “Percent Effect” value read?
A: The value was 156.3%.

Q: Which “Percent Effect” value does the source give for `CN(CC(=O)NCC(F)(F)F)Cc1cccc2c1OCCO2` here?
A: Its value is -18.06%.

Q: How did the “Percent Effect” value turn out when `COCCn1ccc(NCc2sccc2C)n1` was run?
A: The value was -10.57%.

Q: How did the “Percent Effect” value turn out when `CN(Cc1ccc(Cl)s1)C(=O)NCCC(=O)N1CCCCCC1` was run?
A: The value was -2.265%.

Q: Which “Percent Effect” value does the source give for `O=c1[nH][nH]cc1-c1ccnc(NCCN2CCCCC2)n1` here?
A: Its value is 112.5%.

Q: `O=C(Cc1ccc2c(c1)OCCO2)N1CCCC(n2ccnc2)C1` (stereo not drawn) was tested. Which “Percent Effect” value did it give?
A: Its value is 5.657%.

Q: How did the “Percent Effect” value turn out when `O=C(O)C(F)(F)F.O=C(O)C(F)(F)F.c1cnn(CCCO[C@@H]2CC[C@H]3[C@H]2OCCN3CC2CC2)c1` was run?
A: The value was 100.5%.

Q: How did the “Percent Effect” value turn out when `COCCN1Cc2nccn2CC(COCc2csc(C)n2)C1.O=C(O)C(F)(F)F.O=C(O)C(F)(F)F` (stereo not drawn) was run?
A: Its value is 102.1%.

Q: `CCS(=O)(=O)N1CC[C@]2(C[C@@H](OCC3CC3)CO2)C1` was tested. Which “Percent Effect” value did it give?
A: Its value is -6.112%.

Q: For `Cc1nc(C2CCCN(C(=O)c3ccc(OCC4CC4)nc3)C2)no1` (stereo not drawn), which “Percent Effect” value is on record?
A: The value was 97.67%.

Q: For `CCc1ccc(C(=O)N2C[C@@H]3COC[C@@H](C(=O)NC)[C@@H]3C2)cc1`, which “Percent Effect” value is on record?
A: Its value is -16.14%.

Q: With `COc1ccc(OC)c(C2C3=C(COC3=O)Nc3[nH]nc(C)c32)c1` (stereo not drawn) as the compound, how does the “Percent Effect” value read?
A: The value was 5.984%.

Q: How did the “Percent Effect” value turn out when `O=C(Nc1cccc(N2CCCC2)c1)C1CCCN1c1nccs1` (stereo not drawn) was run?
A: The value was -13.09%.

Q: Which “Percent Effect” value does the source give for `Cc1nonc1C1CCCN1C(=O)c1cc2n(n1)CCCNC2` (stereo not drawn) here?
A: The value was -3.031%.

Q: With `CCOCC1CN(C(=O)c2cnoc2C)Cc2cn(CC3CC3)nc21` (stereo not drawn) as the compound, how does the “Percent Effect” value read?
A: The value was -17.44%.

Q: For `COc1cccc(N2CCC(CNCc3cccc(C#N)c3)C2)c1` (stereo not drawn), which “Percent Effect” value is on record?
A: The value was 82.37%.

Q: How did the “Percent Effect” value turn out when `CNCc1ccc([C@@H]2CN(C(C)=O)C[C@H]2C(=O)N(C)C)cc1.Cl` was run?
A: The value was 99.26%.

Q: For `CCN(C)c1ncnc2c1CCN(C(=O)c1cnccn1)CC2.O=C(O)C(F)(F)F`, which “Percent Effect” value is on record?
A: Its value is 3.18%.

Q: With `CC(=O)NCC(=O)N1Cc2cc(C#N)ccc2C1c1cnco1` (stereo not drawn) as the compound, how does the “Percent Effect” value read?
A: The value was -4.617%.

Q: With `O=C(COC1CCCC1)N1C[C@@H]2CN(Cc3ccoc3)CCO[C@@H]2C1.O=C(O)C(F)(F)F` as the compound, how does the “Percent Effect” value read?
A: The value was -10.48%.

Q: For `CN1CCC(c2nc3ccc(-c4cccc(F)c4)cn3n2)CC1.O=C(O)C(F)(F)F`, which “Percent Effect” value is on record?
A: Its value is 117.6%.

Q: Which “Percent Effect” value does the source give for `COc1ccc(OC)c(C(O)CN2CCN(C3CCCC3)CC2)c1` (stereo not drawn) here?
A: Its value is 3.384%.

Q: `O=S(=O)(c1cccs1)N1Cc2nc(COCC3CC3)oc2C1` was tested. Which “Percent Effect” value did it give?
A: Its value is 96.89%.

Q: How did the “Percent Effect” value turn out when `CC(C)Oc1ncccc1CNC(=O)NC1CCOc2ccccc21` (stereo not drawn) was run?
A: The value was 99.58%.

Q: For `CCn1cc(NC(=O)NCc2ccc(CO)c(F)c2)cn1`, which “Percent Effect” value is on record?
A: Its value is 112.4%.

Q: Which “Percent Effect” value does the source give for `CCc1ccc2nc(C)cc(C(=O)NC[C@@H]3CCNC[C@H]3O)c2c1` here?
A: The value was -0.4588%.

Q: For `Cc1cc(Oc2ccccc2)nc(C2CCN(CCO)CC2)n1`, which “Percent Effect” value is on record?
A: The value was 153.9%.

Q: For `O=C(NCC(Cc1cccc(F)c1)n1cccc1)C1CC1` (stereo not drawn), which “Percent Effect” value is on record?
A: The value was 6.756%.

Q: How did the “Percent Effect” value turn out when `CC(C)c1ccc(OCCC(=O)N(C)CC(=O)N(C)C)cc1` was run?
A: The value was -12.7%.

Q: Which “Percent Effect” value does the source give for `CC(C)(N)C(=O)N1CCC(c2nccnc2Oc2ccccc2F)CC1` here?
A: The value was 77.45%.

Q: Which “Percent Effect” value does the source give for `Cc1ccc(N2CC[C@H]3[C@@H]2CCC(=O)N3CCN2CCOCC2)nn1.O=C(O)C(F)(F)F` here?
A: Its value is -26.64%.

Q: `CN(Cc1cc(C2CC2)[nH]n1)C(=O)c1ccccc1C1CCNC1` (stereo not drawn) was tested. Which “Percent Effect” value did it give?
A: The value was 6.983%.

Q: For `CN(CC(=O)N1CCCC1)C(=O)c1ccccc1Nc1ccccc1`, which “Percent Effect” value is on record?
A: Its value is -0.554%.

Q: For `CC(C)CCN1Cc2c(C(=O)N3CCCC3)nn(C)c2C1.O=C(O)C(F)(F)F`, which “Percent Effect” value is on record?
A: Its value is 4.332%.

Q: How did the “Percent Effect” value turn out when `Cc1cc(NC(=O)NCC(C(C)C)N2CCOCC2)n(C)n1` (stereo not drawn) was run?
A: Its value is 115.8%.

Q: For `O=C(NCCNc1cnccn1)N1CCCC(N2CCCC2)C1` (stereo not drawn), which “Percent Effect” value is on record?
A: Its value is 106%.

Q: How did the “Percent Effect” value turn out when `COc1cccc(CC(=O)N2CC[C@H]3[C@@H]2CCC(=O)N3C)c1` was run?
A: Its value is -18.88%.

Q: `N#Cc1ccc(C(=O)N2CCc3c(COCC4CC4)cncc3C2)cc1` was tested. Which “Percent Effect” value did it give?
A: The value was 120.9%.

Q: With `CCc1nc(CN2CCCN(C(=O)c3cccn3C)CC2)cs1` as the compound, how does the “Percent Effect” value read?
A: Its value is -9.878%.

Q: For `CCc1[nH]c2c(CNc3cncc(C(=O)OC)n3)cc(C)cc2c1C`, which “Percent Effect” value is on record?
A: The value was 11.12%.

Q: How did the “Percent Effect” value turn out when `Cc1ccc(CNC(=O)CN2CCCC(Cn3cncn3)C2)s1` (stereo not drawn) was run?
A: The value was 2.763%.

Q: For `CC(C)CC(C)NCc1cccnc1N1CCOCC1` (stereo not drawn), which “Percent Effect” value is on record?
A: Its value is 1.673%.

Q: Which “Percent Effect” value does the source give for `CCn1c(C(=O)N2CCN(CC(C)O)CC2)cc2ccccc21` (stereo not drawn) here?
A: Its value is -3.08%.

Q: `NC(=O)C1(c2cnccn2)CCCN1Cc1ccc(Cl)cc1` (stereo not drawn) was tested. Which “Percent Effect” value did it give?
A: The value was 127.2%.

Q: For `Cc1cc(C(=O)NCCC2CCN(C)CC2)ccc1N(C)S(C)(=O)=O`, which “Percent Effect” value is on record?
A: The value was -18.47%.

Q: How did the “Percent Effect” value turn out when `O=C(NCc1ccco1)[C@H]1C[C@@H]2CCN(c3cccc(F)c3)C[C@H]2O1.O=C(O)C(F)(F)F` was run?
A: Its value is 104.2%.

Q: For `CCOc1ncnc2c1CCN(S(=O)(=O)c1ccccc1)CC2`, which “Percent Effect” value is on record?
A: Its value is 89.01%.

Q: For `CCOc1ccnc(N2CCN(Cc3ncccc3C)CC2)n1`, which “Percent Effect” value is on record?
A: Its value is -12.42%.

Q: `CCN1CC2(CC1=O)CN(Cc1cnn(C)c1)CCN(C(=O)C(C)C)C2.O=C(O)C(F)(F)F` (stereo not drawn) was tested. Which “Percent Effect” value did it give?
A: Its value is -2.77%.

Q: For `COCCO[C@H]1CCN(Cc2cccs2)[C@H]1Cc1cccnc1.O=C(O)C(F)(F)F.O=C(O)C(F)(F)F`, which “Percent Effect” value is on record?
A: The value was -0.3476%.

Q: With `CCOc1ncccc1CNc1cc(COC)ncn1` as the compound, how does the “Percent Effect” value read?
A: Its value is -5.284%.

Q: With `O=C(Cn1c(=O)oc2ccccc21)N1Cc2cncnc2C1` as the compound, how does the “Percent Effect” value read?
A: Its value is -8.946%.

Q: For `CC(C)(O)c1cn(C2CCN(C(=O)CCC(F)(F)F)CC2)nn1`, which “Percent Effect” value is on record?
A: Its value is 13.09%.

Q: For `COc1cnc(N2C[C@@H](CN3CCOCC3)C[C@H](CO)C2)nc1`, which “Percent Effect” value is on record?
A: Its value is 15.13%.

Q: Which “Percent Effect” value does the source give for `O=C(CN1CCOC(Cn2cccn2)C1)NC(C1CC1)C1CC1` (stereo not drawn) here?
A: The value was -1.772%.
